These sequences were tested against ZNF721 full-length (Homo sapiens, UniProt Q8TF20-2 1-923) (assay: HT-SELEX; 20 mM HEPES pH 7, 140 mM KCl, 5 mM NaCl, 1 mM K2HPO4, 2 mM MgSO4, 100 uM EGTA, ZnSO4, 0.1% Tween20; room temperature, 1 h; high values mean tight binding). Conditions: protein: ivt; tags: eGFP (N-terminal); dsDNA, one strand shown.
ZNF721 full-length, sequence (Q8TF20 other isoform, or with tags, fused parts or gaps): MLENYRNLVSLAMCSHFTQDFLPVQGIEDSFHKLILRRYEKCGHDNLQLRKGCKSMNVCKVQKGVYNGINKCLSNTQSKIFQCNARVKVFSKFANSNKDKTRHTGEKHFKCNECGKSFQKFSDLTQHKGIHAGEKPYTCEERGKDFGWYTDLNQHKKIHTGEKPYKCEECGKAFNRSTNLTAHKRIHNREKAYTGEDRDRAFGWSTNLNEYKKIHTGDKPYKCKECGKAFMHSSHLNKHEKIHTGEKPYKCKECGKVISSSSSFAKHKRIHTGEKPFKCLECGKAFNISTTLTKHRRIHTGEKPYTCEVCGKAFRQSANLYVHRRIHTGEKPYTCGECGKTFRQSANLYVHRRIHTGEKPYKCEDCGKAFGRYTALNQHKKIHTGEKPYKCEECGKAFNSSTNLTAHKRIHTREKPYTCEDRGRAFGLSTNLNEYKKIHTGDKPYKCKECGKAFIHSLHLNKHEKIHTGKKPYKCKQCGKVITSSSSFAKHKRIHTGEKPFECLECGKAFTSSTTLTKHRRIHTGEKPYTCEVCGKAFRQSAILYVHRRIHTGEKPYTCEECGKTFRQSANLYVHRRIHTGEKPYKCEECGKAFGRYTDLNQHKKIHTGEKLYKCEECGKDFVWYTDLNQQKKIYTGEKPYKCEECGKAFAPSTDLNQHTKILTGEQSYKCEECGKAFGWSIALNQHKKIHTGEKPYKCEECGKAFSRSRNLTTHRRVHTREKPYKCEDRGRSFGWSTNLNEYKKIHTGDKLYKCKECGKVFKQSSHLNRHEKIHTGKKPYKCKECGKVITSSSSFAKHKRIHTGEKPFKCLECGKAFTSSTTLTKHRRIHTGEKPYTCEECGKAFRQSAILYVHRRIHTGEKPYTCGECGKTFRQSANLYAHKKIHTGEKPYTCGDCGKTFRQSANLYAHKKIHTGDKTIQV
Outline: (§1)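 Tagged transcription factor, expressed in HEK293 lysate or cell-free extract as a full-length protein or DNA-binding-domain fragment, was held on beads. It bound a randomized 40-base DNA library during 1 h at room temperature in low-stringency HEPES/KCl buffer with Tween20. Eluted DNA went through successive PCR cycles and Illumina sequencing of ~3 million 60 bp reads per sample. A higher relative k-mer count in the selected reads denotes tighter binding.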
For CAAAAAGCAG, the binding signal was 0.159 relative 10-mer count.
CCCCCCACCA gave a binding signal of 0.231 relative 10-mer count.
With CCACCACCCG the binding signal was 0.131 relative 10-mer count.
CGAAAAAAAG gave a binding signal of 0.159 relative 10-mer count.
Sequence CCCCCTTCCC has a binding signal of 0.122 relative 10-mer count.
In the case of GCAGCATACC, the binding signal is reported as 0.151 relative 10-mer count.
For AACAAGCAGT, the binding signal was 0.128 relative 10-mer count.
For CACCATCCCC, the binding signal was 0.118 relative 10-mer count.
CCACCACCCA gave a binding signal of 0.222 relative 10-mer count.
Sequence CCGCCCCGCC has a binding signal of 0.156 relative 10-mer count.
Work on GCTTTTTTTA yielded a binding signal of 0.176 relative 10-mer count.
CCCCCCGCCC was tested, and the binding signal was 0.28 relative 10-mer count.
CCCCCCTCCA was tested, and the binding signal was 0.13 relative 10-mer count.
For AAAAAGAAGC, the binding signal was 0.126 relative 10-mer count.
Work on CGACCCACCC yielded a binding signal of 0.126 relative 10-mer count.
CACCCCCAAC showed a binding signal of 0.118 relative 10-mer count.
Work on CCACACCCCA yielded a binding signal of 0.124 relative 10-mer count.
For CCCCTCCCCC, the binding signal was 0.337 relative 10-mer count.
For CATCCCACCC, the binding signal was 0.138 relative 10-mer count.
In the case of CCACCTACCC, the binding signal is reported as 0.112 relative 10-mer count.
CCCCCGCCCA showed a binding signal of 0.167 relative 10-mer count.
CACCCTCCCA showed a binding signal of 0.123 relative 10-mer count.
AGGGAGGGGG showed a binding signal of 0.15 relative 10-mer count.
For CCCACCTCCC, the binding signal was 0.339 relative 10-mer count.
In the case of AGCGTACCCT, the binding signal is reported as 0.204 relative 10-mer count.
For CCCATCCACC, the binding signal was 0.103 relative 10-mer count.
For CCAAAAAACA, the binding signal was 0.16 relative 10-mer count.
In the case of AGAAAGAAGC, the binding signal is reported as 0.136 relative 10-mer count.
With CCCCCCCCCG the binding signal was 0.112 relative 10-mer count.
AGGGGGGAGG gave a binding signal of 0.149 relative 10-mer count.
CCGCCCCCAC showed a binding signal of 0.178 relative 10-mer count.
Sequence CCACCCCCGC has a binding signal of 0.203 relative 10-mer count.
With CCCCGCCCCA the binding signal was 0.196 relative 10-mer count.
For CCCCGCTCCC, the binding signal was 0.139 relative 10-mer count.
CCCCCGCCCG was tested, and the binding signal was 0.109 relative 10-mer count.
Sequence CGCCTCCCCC has a binding signal of 0.126 relative 10-mer count.
GCCCCCTCCC was tested, and the binding signal was 0.134 relative 10-mer count.
ACCGCCCCAC showed a binding signal of 0.103 relative 10-mer count.
CCTCCCCACC was tested, and the binding signal was 0.255 relative 10-mer count.
CCACCTCCCA showed a binding signal of 0.127 relative 10-mer count.

The sequences below were run against ZNF721 DBD1 (Homo sapiens, UniProt Q8TF20-2 29-461) in the same assay as above. Conditions: protein: ivt; tags: eGFP (N-terminal); dsDNA, one strand shown.
ZNF721 DBD1, sequence (Q8TF20 17-449): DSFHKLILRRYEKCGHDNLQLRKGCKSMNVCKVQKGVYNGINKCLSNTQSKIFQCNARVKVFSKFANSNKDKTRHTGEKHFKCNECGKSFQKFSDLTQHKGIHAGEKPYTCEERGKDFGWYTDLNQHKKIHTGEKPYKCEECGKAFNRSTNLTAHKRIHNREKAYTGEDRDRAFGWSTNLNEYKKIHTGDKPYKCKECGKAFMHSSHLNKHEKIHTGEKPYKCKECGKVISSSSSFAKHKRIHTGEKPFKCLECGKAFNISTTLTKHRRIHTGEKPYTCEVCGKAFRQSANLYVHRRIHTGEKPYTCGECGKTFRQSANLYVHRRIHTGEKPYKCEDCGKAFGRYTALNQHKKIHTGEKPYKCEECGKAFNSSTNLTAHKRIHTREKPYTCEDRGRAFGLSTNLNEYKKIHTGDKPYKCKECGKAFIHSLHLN
Outline: as §1
In the case of CAAAAAGCAG, the binding signal is reported as 0.00156 relative 10-mer count.
CCCCCCACCA was tested, and the binding signal was 0.00904 relative 10-mer count.
With CCACCACCCG the binding signal was 0.00564 relative 10-mer count.
Work on CGAAAAAAAG yielded a binding signal of 0.0289 relative 10-mer count.
Work on CCCCCTTCCC yielded a binding signal of 0.00537 relative 10-mer count.
GCAGCATACC was tested, and the binding signal was 0.00147 relative 10-mer count.
AACAAGCAGT gave a binding signal of 0.017 relative 10-mer count.
CACCATCCCC gave a binding signal of 0.00468 relative 10-mer count.
For CCACCACCCA, the binding signal was 0.0105 relative 10-mer count.
CCGCCCCGCC showed a binding signal of 0.00592 relative 10-mer count.
In the case of GCTTTTTTTA, the binding signal is reported as 0.0317 relative 10-mer count.
CCCCCCGCCC gave a binding signal of 0.0116 relative 10-mer count.
For CCCCCCTCCA, the binding signal was 0.0055 relative 10-mer count.
Sequence AAAAAGAAGC has a binding signal of 0.0301 relative 10-mer count.
For CGACCCACCC, the binding signal was 0.00477 relative 10-mer count.
CACCCCCAAC showed a binding signal of 0.00514 relative 10-mer count.
Sequence CCACACCCCA has a binding signal of 0.00472 relative 10-mer count.
Sequence CCCCTCCCCC has a binding signal of 0.0145 relative 10-mer count.
For CATCCCACCC, the binding signal was 0.00527 relative 10-mer count.
In the case of CCACCTACCC, the binding signal is reported as 0.00527 relative 10-mer count.
With CCCCCGCCCA the binding signal was 0.00638 relative 10-mer count.
CACCCTCCCA was tested, and the binding signal was 0.00555 relative 10-mer count.
Sequence AGGGAGGGGG has a binding signal of 0.00628 relative 10-mer count.
Work on CCCACCTCCC yielded a binding signal of 0.017 relative 10-mer count.
With AGCGTACCCT the binding signal was 0.0586 relative 10-mer count.
For CCCATCCACC, the binding signal was 0.00569 relative 10-mer count.
CCAAAAAACA gave a binding signal of 0.00174 relative 10-mer count.
Work on AGAAAGAAGC yielded a binding signal of 0.0675 relative 10-mer count.
Work on CCCCCCCCCG yielded a binding signal of 0.00303 relative 10-mer count.
AGGGGGGAGG showed a binding signal of 0.00789 relative 10-mer count.
CCGCCCCCAC was tested, and the binding signal was 0.00821 relative 10-mer count.
CCACCCCCGC gave a binding signal of 0.0072 relative 10-mer count.
CCCCGCCCCA gave a binding signal of 0.0067 relative 10-mer count.
For CCCCGCTCCC, the binding signal was 0.0044 relative 10-mer count.
Sequence CCCCCGCCCG has a binding signal of 0.00372 relative 10-mer count.
For CGCCTCCCCC, the binding signal was 0.0061 relative 10-mer count.
GCCCCCTCCC was tested, and the binding signal was 0.00633 relative 10-mer count.
With ACCGCCCCAC the binding signal was 0.0033 relative 10-mer count.
Work on CCTCCCCACC yielded a binding signal of 0.0111 relative 10-mer count.
Sequence CCACCTCCCA has a binding signal of 0.0061 relative 10-mer count.

The sequences below were run against ZNF721 DBD2 (Homo sapiens, UniProt Q8TF20-2 395-923) in the same assay as above. Conditions: protein: ivt; tags: eGFP (N-terminal); dsDNA, one strand shown.
ZNF721 DBD2, sequence (Q8TF20 383-911): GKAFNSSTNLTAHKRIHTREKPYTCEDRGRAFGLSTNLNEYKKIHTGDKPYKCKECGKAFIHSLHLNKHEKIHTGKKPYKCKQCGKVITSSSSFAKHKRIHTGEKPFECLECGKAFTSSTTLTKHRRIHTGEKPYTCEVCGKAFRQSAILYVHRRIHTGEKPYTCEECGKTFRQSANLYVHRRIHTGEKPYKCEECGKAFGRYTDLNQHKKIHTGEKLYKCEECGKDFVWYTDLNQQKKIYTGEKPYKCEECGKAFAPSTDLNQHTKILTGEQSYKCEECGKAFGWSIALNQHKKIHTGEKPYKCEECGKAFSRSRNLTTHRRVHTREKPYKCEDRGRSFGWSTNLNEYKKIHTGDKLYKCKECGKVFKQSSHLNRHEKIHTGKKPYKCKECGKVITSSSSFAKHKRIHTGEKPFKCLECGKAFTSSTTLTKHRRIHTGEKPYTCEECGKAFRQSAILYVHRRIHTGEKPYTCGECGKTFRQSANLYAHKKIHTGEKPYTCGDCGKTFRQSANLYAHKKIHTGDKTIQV
Outline: as §1
For CAAAAAGCAG, the binding signal was 0.172 relative 10-mer count.
CCCCCCACCA gave a binding signal of 0.00863 relative 10-mer count.
Sequence CCACCACCCG has a binding signal of 0.00467 relative 10-mer count.
In the case of CGAAAAAAAG, the binding signal is reported as 0.0578 relative 10-mer count.
Sequence CCCCCTTCCC has a binding signal of 0.00264 relative 10-mer count.
For GCAGCATACC, the binding signal was 0.158 relative 10-mer count.
AACAAGCAGT gave a binding signal of 0.0905 relative 10-mer count.
Work on CACCATCCCC yielded a binding signal of 0.003 relative 10-mer count.
With CCACCACCCA the binding signal was 0.00671 relative 10-mer count.
Sequence CCGCCCCGCC has a binding signal of 0.00216 relative 10-mer count.
GCTTTTTTTA was tested, and the binding signal was 0.0453 relative 10-mer count.
CCCCCCGCCC gave a binding signal of 0.00336 relative 10-mer count.
CCCCCCTCCA gave a binding signal of 0.0024 relative 10-mer count.
With AAAAAGAAGC the binding signal was 0.0126 relative 10-mer count.
In the case of CGACCCACCC, the binding signal is reported as 0.00324 relative 10-mer count.
CACCCCCAAC gave a binding signal of 0.0114 relative 10-mer count.
In the case of CCACACCCCA, the binding signal is reported as 0.00503 relative 10-mer count.
Sequence CCCCTCCCCC has a binding signal of 0.00443 relative 10-mer count.
Sequence CATCCCACCC has a binding signal of 0.00563 relative 10-mer count.
In the case of CCACCTACCC, the binding signal is reported as 0.00455 relative 10-mer count.
CCCCCGCCCA showed a binding signal of 0.00192 relative 10-mer count.
For CACCCTCCCA, the binding signal was 0.00443 relative 10-mer count.
In the case of AGGGAGGGGG, the binding signal is reported as 0.00384 relative 10-mer count.
CCCACCTCCC was tested, and the binding signal was 0.00551 relative 10-mer count.
Work on AGCGTACCCT yielded a binding signal of 0.165 relative 10-mer count.
Sequence CCCATCCACC has a binding signal of 0.00827 relative 10-mer count.
For CCAAAAAACA, the binding signal was 0.185 relative 10-mer count.
AGAAAGAAGC was tested, and the binding signal was 0.00216 relative 10-mer count.
Sequence CCCCCCCCCG has a binding signal of 0.00156 relative 10-mer count.
AGGGGGGAGG was tested, and the binding signal was 0.00384 relative 10-mer count.
For CCGCCCCCAC, the binding signal was 0.0036 relative 10-mer count.
Work on CCACCCCCGC yielded a binding signal of 0.00264 relative 10-mer count.
With CCCCGCCCCA the binding signal was 0.00228 relative 10-mer count.
Work on CCCCGCTCCC yielded a binding signal of 0.00108 relative 10-mer count.
CCCCCGCCCG gave a binding signal of 0.00192 relative 10-mer count.
With CGCCTCCCCC the binding signal was 0.00336 relative 10-mer count.
GCCCCCTCCC gave a binding signal of 0.00384 relative 10-mer count.
Sequence ACCGCCCCAC has a binding signal of 0.00252 relative 10-mer count.
For CCTCCCCACC, the binding signal was 0.00791 relative 10-mer count.
CCACCTCCCA showed a binding signal of 0.00384 relative 10-mer count.

Source: publication PMC13541613, “GHT-SELEX demonstrates unexpectedly high intrinsic sequence specificity and complex DNA binding of many human transcription factors”
